PubChem BioAssay (Tox21)
Values joined by “and” are separate entries in the source; they are usually repeats but may differ in a detail not shown here. Equal entries are not always repeated. Records with an inconclusive call do not appear. A call without a number means that no potency is given here. Active and inactive are the calls of the source. Unless noted, calls follow the shape of the dose curve; as a rule, active = well fitted curve in the direction sought with a large enough effect in the repeat runs; inconclusive = weak or mixed curves; inactive = no such curve, though single readings can be large; an effect the other way counts as inactive or inconclusive. Positions of bridges follow the written chain, without caps; N, C: chain ends. Non-standard residues stand in square brackets, D forms with d. Residues, ends and D or L forms follow the SMILES beside them. *: point of attachment. Dab(CH2SO3H) = N[C@@H](CCNCS(=O)(=O)O)C(=O)O; X3 = CC[C@@H](C)CCCCC(=O)*; Dab = NCC[C@H](N)C(=O)O

Assays:
[1] = qHTS assay for small molecule agonists of the p53 signaling pathway (AID 651631; calls by dose curve; also: nearly all actives have a fitted effect of over 15% in size; also: potency is read from the fitted curve at half-maximal effect); conditions: HCT-116 p53RE-bla reporter, beta-lactamase FRET ratio, 16 h; series mostly up to 73.3 µM
Procedure, shortened: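 We treat p53RE-bla HCT-116 cells with compounds for 16 h at 37 °C, add LiveBLAzer B/G FRET substrate for 2 h at room temperature, and measure fluorescence intensity.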

[2] = qHTS assay for small molecules that induce genotoxicity in human embryonic kidney cells expressing luciferase-tagged ATAD5 (AID 651632); conditions: HEK293T ATAD5-luciferase induction, 16 h; series mostly up to 83.3 µM; also: nearly all actives have a fitted effect of over 15% in size; also: potency is read from the fitted curve at half-maximal effect
Procedure, shortened: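 Increased luciferase signal from ATAD5-tagged reporter cells indicates DNA-damage-driven ATAD5 induction. HEK293T cells are treated for 16 hr at 37C before detection with Amplite.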

[3] = qHTS assay for small molecules that induce genotoxicity in human embryonic kidney cells expressing luciferase-tagged ATAD5 - cell viability (AID 651634; calls by dose curve; also: nearly all actives have a fitted effect of over 25% in size); conditions: HEK293T ATAD5-luc cells viability, CellTiter-Fluor, 15.5 h; series mostly up to 83.3 µM
Procedure, shortened: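 Cytotoxicity counterscreen in HEK293T cells bearing an ATAD5-luciferase reporter: live-cell protease activity measured by CellTiter-Fluor fluorescence after 15.5 hr compound exposure.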

[4] = qHTS assay for small molecule disruptors of the mitochondrial membrane potential - cell viability (AID 720634; calls by dose curve;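 also: human HepG2 liver cancer cells; nearly all actives have a fitted effect of over 20% in size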); conditions: HepG2 viability, ATP luminescence (CellTiter-Glo), 1 h; series mostly up to 83.2 µM
Procedure, shortened: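 After overnight attachment at 37 C, HepG2 cells received compound or DMSO vehicle for 1 hr. Viability is then taken from ATP-driven luminescence following a 30 min room-temperature CellTiter-Glo step.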

[5] = qHTS assay to test for compound auto fluorescence at 590 nm (red) in HepG2 cells (AID 720674); conditions: HepG2 autofluorescence, red 540/590 nm, 1 h; series mostly up to 46 µM
Procedure, shortened: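 Seeding: 2,000 HepG2 cells/well, MEM/10% FBS, overnight 37 C. Dosing: compound vs DMSO. Incubation: 1 hr, 37 C, 5% CO2. Read: fluorescence 540 ex/590 em, Rose Bengal sodium as red reference.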

[6] = qHTS assay to test for compound auto fluorescence at 535 nm (green) in HepG2 cells (AID 720675); conditions: green autofluorescence 485/535 nm, 1 h; series mostly up to 46 µM
[7] = qHTS assay to test for compound auto fluorescence at 460 nm (blue) in HEK293 cells (AID 720678); conditions: blue autofluorescence 405/460 nm; series mostly up to 46 µM
Procedure, shortened: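 HEK293 cells (2,000/well, medium with 10% dialyzed FBS) attached 4-5 hr, then exposed to compound overnight at 37C, 5% CO2. Blue fluorescence read at 405/460 nm, with triamterene as reference fluorophore.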

[8] = qHTS assay to test for compound auto fluorescence at 590 nm (red) in HEK293 cells (AID 720679); conditions: red autofluorescence 540/590 nm; series mostly up to 46 µM
Procedure, shortened: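 HEK293 cells (2,000/well, 10% dialyzed FBS) attached 4-5 hr, then dosed with compound or DMSO and incubated overnight at 37C, 5% CO2. Red fluorescence read at 540/590 nm, Rose Bengal sodium as reference fluorophore.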

[9] = qHTS assay for small molecule disruptors of the mitochondrial membrane potential (AID 720635); conditions: HepG2 mitochondrial membrane potential, Mito-MPS dye ratio; series mostly up to 83.2 µM; also: potency is read from the fitted curve at half-maximal effect
Procedure, shortened: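 HepG2 cells exposed to compound 1 hr at 37C, then Mito-MPS dye 30 min. Ratio read of aggregate (540/590 nm) versus monomer (490/535 nm) fluorescence.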

[10] = qHTS assay for small molecule agonists of the p53 signaling pathway - cell viability (AID 651633; calls by dose curve; also: nearly all actives have a fitted effect of over 30% in size; also: potency is read from the fitted curve at half-maximal effect); conditions: p53RE-bla HCT-116 viability, ATP luminescence, 16 h; series mostly up to 83.3 µM
Procedure, shortened: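 p53RE-bla cells were treated with compound for 16 hours at 37 C. Cytotoxicity was then measured as CellTiter-Glo luminescence after 30 min at room temperature.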

SMILES	Potency [1]	Potency [2]	Potency [3]	Potency [4]	outcome [5]	Potency [6]	Potency [7]	outcome [8]	Potency [9]	Potency [10]
c1ccc(-c2ccc(C(c3ccccc3)n3ccnc3)cc2)cc1 (stereo unspecified)	29.8 µM (active)	inactive	inactive	inactive	inactive	inactive	inactive	inactive		
C[S+](CC[C@H](N)C(=O)O)C[C@H]1O[C@@H](n2cnc3c(N)ncnc32)[C@H](O)[C@@H]1O (stereo partly specified)	inactive	inactive	inactive	inactive	inactive	inactive	inactive	inactive		
CC(=O)OCC1=C(C(=O)O)N2C(=O)[C@@H](NC(=O)Cc3ccccc3)[C@H]2SC1	inactive	inactive	inactive	inactive	inactive	inactive	inactive	inactive	inactive	
C[S+](C)CCC(N)C(=O)O (stereo unspecified)	inactive	inactive	inactive	inactive	inactive	inactive	inactive	inactive	inactive	
CO/N=C(\C(=O)N[C@@H]1C(=O)N2C(C(=O)O)=C(CSc3cnns3)CS[C@H]12)c1csc(N)n1	inactive	inactive	inactive	inactive	inactive	inactive	inactive	inactive	inactive	
CO/N=C(\C(=O)N[C@@H]1C(=O)N2C(C(=O)[O-])=C(C[n+]3cccc4c3CCC4)CS[C@H]12)c1csc(N)n1	inactive	inactive		inactive	inactive	inactive	inactive	inactive	inactive	inactive
CC(C)(S)C(=O)N[C@@H](CS)C(=O)O	inactive		inactive	inactive	inactive	inactive	inactive	inactive	inactive	inactive
COc1ccc(/C=C/C(=O)Nc2ccccc2C(=O)O)cc1OC	inactive	1.19 µM (active)		inactive	inactive	inactive	inactive	inactive		inactive
NCCCC[C@H](NC(=O)[C@@H]1CCCN1C(=O)[C@@H]1CSSC[C@H](N)C(=O)N[C@@H](Cc2ccc(O)cc2)C(=O)N[C@@H](Cc2ccccc2)C(=O)N[C@@H](CCC(N)=O)C(=O)N[C@@H](CC(N)=O)C(=O)N1)C(=O)NCC(N)=O	inactive	inactive	inactive	inactive	inactive	inactive	inactive	inactive	inactive	
CCCCCCCCCC(=O)NO	inactive	inactive	inactive	inactive	inactive	inactive	inactive	inactive	inactive	
CC(C)OC(=O)Nc1ccc2nc(-c3cscn3)[nH]c2c1	2.37 µM (active)	10.6 µM (active)		inactive	inactive	inactive	inactive	inactive	9.87 µM (active)	
CCCCCCCCCCCCCCCC(=O)OC[C@H](COP(=O)([O-])OCC[N+](C)(C)C)OC(=O)CCCCCCCCCCCCCCC	inactive	inactive		inactive	inactive	inactive	inactive	inactive	inactive	inactive
CC[C@@H](C)CCCCC(=O)N[C@@H](CCNCS(=O)(=O)O)C(=O)N[C@H](C(=O)N[C@@H](CCNCS(=O)(=O)O)C(=O)N[C@H]1CCNC(=O)[C@H]([C@@H](C)O)NC(=O)[C@H](CCNCS(=O)(=O)O)NC(=O)[C@H](CCNCS(=O)(=O)O)NC(=O)[C@H](CC(C)C)NC(=O)[C@@H](CC(C)C)NC(=O)[C@H](CCNCS(=O)(=O)O)NC1=O)[C@@H](C)O (X3-[Dab(CH2SO3H)]T[Dab(CH2SO3H)][Dab][Dab(CH2SO3H)][dL]L[Dab(CH2SO3H)][Dab(CH2SO3H)]T; lactam 4-C)	inactive	inactive		inactive	inactive	inactive	inactive	inactive	inactive	inactive
C=C(Nc1ccc(OCC)cc1)Nc1ccc(OCC)cc1	inactive	inactive		inactive	inactive	inactive	inactive	inactive		inactive
O=C(O)C[C@H](O)C[C@H](O)/C=C/c1c(C2CC2)nc2ccccc2c1-c1ccc(F)cc1	inactive	inactive	inactive	inactive	inactive	inactive	inactive	inactive		
CC(C)NCC1CCc2cc(CO)c([N+](=O)[O-])cc2N1 (stereo unspecified)		inactive	inactive	inactive	inactive	inactive	inactive	inactive	inactive	inactive
CN(C/C=C/c1ccccc1)Cc1cccc2ccccc12		inactive	inactive	inactive	inactive	inactive	inactive	inactive	inactive	inactive
CC(C)CCC[C@@H](C)[C@H]1CC[C@H]2[C@@H]3CC[C@@H]4C[C@H](O)CC[C@]4(C)[C@H]3CC[C@]12C	inactive	inactive	inactive	inactive	inactive	inactive	inactive	inactive	inactive	
N=C(N)c1ccc(/C=C/c2ccc(C(=N)N)cc2O)cc1	inactive	inactive	inactive	inactive	inactive	inactive	inactive	inactive	1.97 µM (active)	
S=C1NC=NC2N=CNC12 (stereo unspecified)	3.44 µM (active)	inactive	inactive	inactive	inactive	inactive	inactive	inactive	4.86 µM (active)	
CC1(C)CCC(NC(=O)[C@@H](N)CCC(=O)O)CC1	inactive	inactive	inactive	inactive	inactive	inactive	inactive	inactive	inactive	

SMILES	Potency [1]	Potency [2]	Potency [3]	Potency [4]	outcome [5]	Potency [6]	Potency [7]	outcome [8]	Potency [9]	Potency [10]
CC1(C)C[C@@H]1C(=O)N/C(=C\CCCCSC[C@H](N)C(=O)O)C(=O)O	inactive		inactive	inactive	inactive	inactive	inactive	inactive	inactive	inactive
O=C(O)c1cc(=O)c2c3nc4ccccc4oc-3cc(=O)c2[nH]1	inactive	inactive	inactive	inactive	inactive	inactive	inactive	inactive	21.1 µM (active)	
CSCCC(N)C(=O)O (stereo unspecified)	inactive	inactive	inactive	inactive	inactive	inactive	inactive	inactive	inactive	
O=C1OC(O)C(C(Cl)Cl)=C1Cl (stereo unspecified)	14.1 µM (active)				inactive	inactive	inactive	inactive	63 µM (active)	
N#Cc1c(N(CC(=O)O)CC(=O)O)sc(C(=O)O)c1CC(=O)O	inactive	inactive		inactive	inactive	inactive	inactive	inactive	inactive	inactive
Cc1c(N)nc([C@H](CC(N)=O)NC[C@H](N)C(N)=O)nc1C(=O)N[C@H](C(=O)N[C@H](C)[C@@H](O)[C@H](C)C(=O)N[C@H](C(=O)NCCc1nc(-c2nc(C(=O)NCCCCN=C(N)N)cs2)cs1)[C@@H](C)O)[C@@H](O[C@@H]1O[C@@H](CO)[C@@H](O)[C@H](O)[C@@H]1O[C@H]1O[C@H](CO)[C@@H](O)[C@H](OC(N)=O)[C@@H]1O)c1cnc[nH]1	841 nM (active) and 66.8 nM (active)	inactive	inactive	inactive	inactive	inactive	inactive	inactive	inactive	
CC1(C)S[C@@H]2[C@H](N3C(=O)C(c4ccccc4)NC3(C)C)C(=O)N2[C@H]1C(=O)O (stereo partly specified)	inactive	inactive	inactive	inactive	inactive	inactive	inactive	inactive	inactive	
c1ccc2occc2c1		inactive	inactive	inactive	inactive	inactive	inactive	inactive		inactive
CCSCC		inactive	inactive	inactive	inactive	inactive	inactive	inactive		inactive
CN1CCN(c2ccccc2/C=C2\SCCN(c3ccc(Cl)c(Cl)c3)C2=O)CC1		inactive	inactive		inactive	inactive	inactive	inactive		61.1 µM (active)
COc1c(Br)cc(Br)c(C)c1Br		inactive	inactive	inactive	inactive	inactive	inactive	inactive		inactive
O=C(CCN1CCC(c2ccccc2)C1)c1ccc2c(c1)OCCO2 (stereo unspecified)		inactive	inactive	inactive	inactive	inactive	inactive	inactive	inactive	
CC(C)(C)c1ccc2c(S(=O)(=O)O)c(C(C)(C)C)ccc2c1		inactive	inactive	inactive	inactive	inactive	inactive	inactive		inactive
O=C1CC[C@@H](C(=O)N[C@H]2C[C@@H]2c2ccccc2)N1		inactive		inactive	inactive	inactive	inactive	inactive	inactive	inactive
CNC(=O)C[C@@H](N)C(=O)N[C@@H](C(=O)N[C@@H]1C(=O)N2[C@@H]1SC(C)(C)[C@@H]2C(=O)O)c1ccc(O)cc1		inactive	inactive	inactive	inactive	inactive	inactive	inactive	inactive	
NCc1cccc(C2CCN(C(=O)c3ccc(C#Cc4ccccc4F)o3)CC2)c1		inactive		inactive	inactive	inactive	inactive	inactive	inactive	61.1 µM (active)
CC[C@H](C)C(=O)O[C@H]1CCC=C2C=C[C@H](C)[C@H](CC[C@@H]3C[C@@H](O)CC(=O)O3)[C@H]21		inactive	inactive	inactive	inactive	inactive	inactive	inactive		inactive
CN1CCN(CCCN2c3ccccc3Sc3ccc(C(F)(F)F)cc32)CC1		inactive			inactive	inactive	inactive	inactive		29.8 µM (active)
NC(N)=NCCCCN=C(N)N		inactive	inactive	inactive	inactive	inactive	inactive	inactive	inactive	
c1ccc2cc3c4ccccc4c4ccccc4c3cc2c1		inactive	inactive		inactive	inactive	inactive	inactive		inactive
CCC(C)(C)c1ccc(CC(C)CN2C[C@@H](C)O[C@@H](C)C2)cc1 (stereo partly specified)		inactive		inactive	inactive	inactive	inactive	inactive	23.7 µM (active)	26.6 µM (active)
